Assay results as given in PubChem BioAssay (NCI).
Compounds without any hit were thinned out: in the full panel of roughly 79,000, 15% have a hit. Values without a mark were called inactive. Activity calls are given as the source filed them. No stated cut-off is given here; in the data, active means growth inhibition above about 70%; inactive means the rest.

Legend:
[1] = NCI Yeast Anticancer Drug Screen. Data for the rad50 strain (AID 155);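 further: 0% = growth of vehicle-only cultures of the same strain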; conditions: S. cerevisiae rad50 strain growth inhibition, active compounds read high
Summary of the method: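 Cells are treated with compound, grown, and their growth is then scored against vehicle-only cultures of the same repair-deficient yeast strain.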

[2] = NCI Yeast Anticancer Drug Screen. Data for the mec2-1 strain (AID 157); conditions: S. cerevisiae mec2-1 strain, active compounds read high
Summary of the method: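 Mutant yeast (mec2-1) grown with compound; growth inhibition relative to vehicle control reported.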

[3] = NCI Yeast Anticancer Drug Screen. Data for the sgs1 mgt1 strain (AID 161);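 further: 0% = growth of cultures given vehicle only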; conditions: S. cerevisiae sgs1 mgt1 strain, active compounds read high
Summary of the method: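 Percent growth inhibition was derived by comparing compound-exposed mutant yeast with vehicle-exposed cultures. The strain carries alterations in DNA damage repair.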

[4] = NCI Yeast Anticancer Drug Screen. Data for the cln2 rad14 strain (AID 165);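 further: 0% = growth equal to vehicle treated cultures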; conditions: S. cerevisiae cln2 rad14 strain, active compounds read high
Summary of the method: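 Readout is yeast growth inhibition versus vehicle-treated controls, using a strain with cln2 and rad14 alterations exposed to compound.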

[5] = NCI Yeast Anticancer Drug Screen. Data for the bub3 strain (AID 167); conditions: S. cerevisiae bub3 mutant strain, active compounds read high
Summary of the method: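 Part of a panel of yeast mutants defective in DNA damage repair or cell cycle regulation. Each strain is grown with compound, and inhibition is calculated relative to solvent-treated cultures.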

[6] = NCI Yeast Anticancer Drug Screen. Data for the mlh1 rad18 strain (AID 175); conditions: S. cerevisiae mlh1 rad18 strain growth inhibition, active compounds read high
Summary of the method: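 Genetically defined yeast (DNA repair-deficient) exposed to compounds; growth inhibition determined relative to vehicle.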

[7] = at 5.0 µM (retest, dose inferred, filed as 0.5)
[8] = at 50.0 µM (retest, dose inferred, filed as 5.0)

Row | SMILES | growth inhibition [1, 7] | growth inhibition [1, 8] | growth inhibition ([1]; at 50.0 µM) | growth inhibition [2, 7] | growth inhibition [2, 8] | growth inhibition ([2]; at 50.0 µM) | growth inhibition [3, 7] | growth inhibition [3, 8] | growth inhibition ([3]; at 50.0 µM) | growth inhibition [4, 7] | growth inhibition [4, 8] | growth inhibition ([4]; at 50.0 µM) | growth inhibition [5, 7] | growth inhibition [5, 8] | growth inhibition ([5]; at 50.0 µM) | growth inhibition [6, 7] | growth inhibition [6, 8] | growth inhibition ([6]; at 50.0 µM)
1 | O=S(=O)(c1ccccc1)C1CN=NC1c1ccccc1 (configuration not stated) | 4% | 79% (active) | 84.2% (active) | -16% | 97% (active) | 97.7% (active) | -7% | 98% (active) | 73.6% (active) | -2% | 69% | 93.5% (active) | 6% | 98% (active) | 87.8% (active) | 30% | 97% (active) | 97% (active)
2 | CCc1cc(/C=C\c2ccnc3ccccc23)ccc1N(C)C | -1% | 99% (active) | 98.2% (active) | -17% | 91% (active) | 98.4% (active) | -1% | 95% (active) | 98.3% (active) | -12% | 81% (active) | 93.5% (active) | -6% | 93% (active) | 98.1% (active) | -8% | 97% (active) | 98% (active)
3 | Cc1ccc(C(C)(C)C)c(O)c1O | 4% | 98% (active) | 91.2% (active) | -18% | 98% (active) | 91.7% (active) | 1% | 52% | 92.1% (active) | 8% | 98% (active) | 91.8% (active) | -9% | 98% (active) | 91.4% (active) | -25% | 97% (active) | 90.5% (active)
4 | C=C1CC23CCC4C(C)(C(=O)O)CCCC4(C)C2CCC1C3 (configuration not stated) | 27% | 98% (active) | 90.5% (active) | 40% | 98% (active) | 91% (active) | 18% | 97% (active) | 90% (active) | 19% | 97% (active) | 87.2% (active) | 13% | 97% (active) | 89.3% (active) | 49% | 98% (active) | 82% (active)
5 | O=C1CSC(c2c[nH]c3ccccc23)N1c1cccc(Cl)c1 (configuration not stated) | 10% | 93% (active) | 85.8% (active) | 8% | 97% (active) | 87.7% (active) | 16% | 87% (active) | 87.3% (active) | 6% | 95% (active) | 87% (active) | 16% | 97% (active) | 88.5% (active) | -5% | 97% (active) | 84.5% (active)
6 | CCCC(=O)C1=C(O)C(Cc2c(O)c(C)c(O)c(C(=O)CCC)c2O)=C(O)C(C)(C)C1=O | -1% | 52% | 98.2% (active) | 4% | 34% | 92.9% (active) | 6% | 56% | 98.5% (active) | -4% | 83% (active) | 99.1% (active) | -1% | 92% (active) | 98.3% (active) | 7% | 66% | 99% (active)
7 | CCCCCCCCCCCCCCCC[NH][Ge]([NH]CCCCCCCCCCCCCCCC)([NH]CCCCCCCCCCCCCCCC)[NH]CCCCCCCCCCCCCCCC | 98% (active) | 96% (active) | 87.4% (active) | 99% (active) | 97% (active) | 91.5% (active) | 99% (active) | 96% (active) | 90.2% (active) | 99% (active) | 96% (active) | 89.2% (active) | 99% (active) | 97% (active) | 87.2% (active) | 98% (active) | 95% (active) | 87.2% (active)
8 | CCOC(=O)Nc1nc2ccc(Cn3cccc3)cc2[nH]1 | 25% | 31% | 17.8% | 19% | 22% | -12.5% | 24% | 24% | 10.9% | 33% | 24% | 6.05% | 22% | 24% | -1.9% | 25% | 23% | -0.95%
9 | O=C1OC(C2OC(=O)C(=O)C2C(=O)c2ccc([N+](=O)[O-])cc2)C(C(=O)c2ccc([N+](=O)[O-])cc2)C1=O (configuration not stated) | 5% | 57% | 91.6% (active) | 14% | 44% | 59.1% | 10% | 86% (active) | 91.5% (active) | 11% | 22% | 64.2% | 5% | 39% | 56.6% | 6% | 53% | 96.5% (active)
10 | Nc1cccc2cccnc12 | 31% | 72% (active) | 89.3% (active) | 8% | 14% | 27% | 18% | 48% | 78.4% (active) | 4% | 6% | 18.4% | -3% | -4% | 12.6% | 29% | 66% | 91% (active)
11 | O=C1/C(=C\c2ccccc2)CN(C(=O)CCN2CCCCC2)C/C1=C/c1ccccc1 | 16% | 71% (active) | 89.8% (active) | 22% | 57% | 92.8% (active) | 98% (active) | 99% (active) | 90.3% (active) | 83% (active) | 99% (active) | 90.3% (active) | 99% (active) | 99% (active) | 90.8% (active) | 28% | 74% (active) | 88.8% (active)
12 | Oc1cccc2ccncc12 | 7% | 9% | 29.3% | -14% | 14% | 20.4% | 3% | 16% | 22.1% | 13% | 29% | 9.05% | 2% | 14% | 21.1% | 2% | 43% | 58.4%
13 | O=C1C(Cl)=C(N2C(=O)CCCC2=O)C(=O)c2ccccc21 | 100% (active) | 99% (active) | 89.2% (active) | 100% (active) | 99% (active) | 90.2% (active) | 100% (active) | 99% (active) | 91.5% (active) | 99% (active) | 99% (active) | 89.8% (active) | 100% (active) | 99% (active) | 89.1% (active) | 99% (active) | 99% (active) | 88.3% (active)
14 | CC(=O)N(C1=C(Cl)C(=O)c2ccccc2C1=O)c1ccc(C)cc1 | 99% (active) | 99% (active) | 99.5% (active) | 100% (active) | 100% (active) | 99.5% (active) | 100% (active) | 100% (active) | 99.6% (active) | 100% (active) | 98% (active) | 94% (active) | 99% (active) | 99% (active) | 96.5% (active) | 100% (active) | 100% (active) | 99.5% (active)
15 | N=C(N)c1ccc(Nc2ccc(C(=N)N)cc2)cc1 | 20% | 5% | 91.2% (active) | 30% | -7% | 86.3% (active) | 19% | 9% | 90% (active) | 1% | 14% | 72.2% (active) | 21% | 56% | 97.8% (active) | 14% | 39% | 91% (active)
16 | CC1([N+](=O)[O-])C(=O)C2(N3CCCCC3)CCCC2C1c1ccccc1 (configuration not stated) | 3% | 10% | 15.5% | 3% | 21% | 8.6% | 6% | 8% | 19% | 5% | -1% | 36.2% | 1% | 13% | 12% | 1% | 20% | 16.5%
17 | O=C1Nc2c(ccc(Cl)c2I)C1=O | -28% | 97% (active) | 92.2% (active) | -3% | 99% (active) | 94.3% (active) | -13% | 70% (active) | 92.3% (active) | 9% | 98% (active) | 91.2% (active) | -5% | 98% (active) | 91.6% (active) | -27% | 99% (active) | 91.7% (active)
18 | CC(=O)/C(=C\c1ccc(Cl)cc1Cl)C(=O)CCN(C)C | 4% | 99% (active) | 97.5% (active) | -3% | 99% (active) | 99.3% (active) | 11% | 99% (active) | 97.3% (active) | 4% | 98% (active) | 76% (active) | -1% | 98% (active) | 98% (active) | 1% | 98% (active) | 98.8% (active)
19 | CC(=O)OC1CCCc2c1nc1ccccc1[n+]2[O-] (configuration not stated) | 10% | -2% | 8.6% | 10% | 0% | 4.55% | 6% | 1% | 0.5% | 3% | -3% | 28.6% | 15% | 4% | -10.5% | 11% | -5% | 5.7%
